The values that follow come from PubChem BioAssay (NCI).

The nature of experiment [1]: NCI Yeast Anticancer Drug Screen. Data for the rad50 strain (AID 155).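 Also: 0% = growth of vehicle-only cultures of the same strain.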 To be noted: S. cerevisiae rad50 strain growth inhibition, active compounds read high; at 50.0 µM unless noted. A digest of the protocol:
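Cells are treated with compound, grown, and their growth is then scored against vehicle-only cultures of the same repair-deficient yeast strain.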

A short description of experiment [2]: NCI Yeast Anticancer Drug Screen. Data for the mec2-1 strain (AID 157). To be noted: S. cerevisiae mec2-1 strain, active compounds read high; at 50.0 µM unless noted. A digest of the protocol: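 Vehicle-treated cultures served as reference for growth inhibition of compound-exposed mec2-1 yeast.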
The nature of experiment [3]: NCI Yeast Anticancer Drug Screen. Data for the sgs1 mgt1 strain (AID 161).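 Also: 0% = growth of cultures given vehicle only.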 To be noted: S. cerevisiae sgs1 mgt1 strain, active compounds read high; at 50.0 µM unless noted. A digest of the protocol: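 Read-out: growth inhibition vs vehicle controls. Cells: mutant yeast strain deficient in DNA damage repair.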
Experiment [4] can be described thus: NCI Yeast Anticancer Drug Screen. Data for the cln2 rad14 strain (AID 165).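 Also: 0% = growth equal to vehicle treated cultures.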 The following applies: S. cerevisiae cln2 rad14 strain, active compounds read high; at 50.0 µM unless noted. A digest of the protocol:
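Each compound was tested on cln2 rad14 yeast. Inhibition of growth was calculated against vehicle-exposed controls.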

A short description of experiment [5]: NCI Yeast Anticancer Drug Screen. Data for the bub3 strain (AID 167). The following applies: S. cerevisiae bub3 mutant strain, active compounds read high; at 50.0 µM unless noted. A digest of the protocol: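 Part of a panel of yeast mutants defective in DNA damage repair or cell cycle regulation. Each strain is grown with compound, and inhibition is calculated relative to solvent-treated cultures.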

The nature of experiment [6]: NCI Yeast Anticancer Drug Screen. Data for the mlh1 rad18 strain (AID 175). To be noted: S. cerevisiae mlh1 rad18 strain growth inhibition, active compounds read high; at 50.0 µM unless noted. The method, boiled down:
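Vehicle-treated cultures served as the reference for growth inhibition in a yeast strain carrying DNA damage repair alterations exposed to each compound.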

Values joined by “and” are separate entries in the source; they are usually repeats but may differ in a detail not shown here. Equal entries are not always repeated. Compounds without any hit were thinned out: in the full panel of roughly 79,000, 15% have a hit. A number with no mark means an inactive call. Active and inactive are the calls of the source. Rule as the data show it: active = growth inhibition above about 70%; inactive = the rest.

Turning to `CS(=O)(=O)c1ncc(Br)cn1`, the growth inhibition in experiment [1] was 15.6%; in experiment [2] it was -6.85%; in experiment [3], 5.45%; in experiment [4], 17.1%; in experiment [5], 6.4%; in experiment [6], 7.75%.

On to `CC1=CC(C)(C)N(C)C(N)=N1`, for which the growth inhibition is -4.45% in experiment [1]; -3.1% in experiment [2]; -5.3% in experiment [3]; -43.2% in experiment [4]; -2.65% in experiment [5]; -1.75% in experiment [6].

In the case of `C=C1[C@@H](O)C[C@@H]2C[C@@]3(C)[C@H](C(C)(C)C[C@@H]3O)C12O` (stereo not given in full), the growth inhibition in experiment [1] was -4.25%; in experiment [2] it was -17.5%; in experiment [3] it was -20.9%; in experiment [4], 5%; in experiment [5], -19%; in experiment [6] it was -20.2%.

Consider `Cc1[nH]nc2c1C(=O)C=C(N(CCO)c1ccccc1)C2=O`, for which the growth inhibition in experiment [1] is -24.6%; in experiment [2], 5.35%; in experiment [3], 2.25%; in experiment [4] it was 11.2%; in experiment [5] it was -11.9%; in experiment [6], -6.55%.

For the compound `O=[N+]([O-])c1cccc(SSc2cccc([N+](=O)[O-])c2)c1`, the growth inhibition in experiment [1] was 0.45% and -34.8%; in experiment [2], -16.1% and -57%; in experiment [3] it was -1.8% and -61.9%; in experiment [4] it was -2.95% and -12.7%; in experiment [5] it was -3.1% and -35.6%; in experiment [6] it was -1.3% and -65.8%.

In the case of `Cc1ccccc1NC(=O)C(=O)CC(=O)c1sc(-n2nc(-c3ccccc3)cc2-c2ccccc2)nc1C`, the growth inhibition in experiment [1] is 12.3%; in experiment [2] it was -4.3%; in experiment [3], 5.45%; in experiment [4], 16.4%; in experiment [5] it was 2.05%; in experiment [6], -17.8%.

For `CCSC(SCC)=C1C(=O)N(c2ccccc2)N=C1C`, the growth inhibition is -6.75% in experiment [1]; -18.8% in experiment [2]; -4.1% in experiment [3]; 16.2% in experiment [4]; 8.6% in experiment [5]; 2.85% in experiment [6].

With `Cc1cc(=O)n(-c2ccccc2)c(=O)[nH]1`, the growth inhibition in experiment [1] was 1.2%; in experiment [2], 1.95%; in experiment [3] it was 1.5%; in experiment [4], 1.2%; in experiment [5], -4.25%; in experiment [6] it was -12%.

`CCCCCCCCCCCCC(=O)N1CCOCC1`: the growth inhibition in experiment [1] is 99.5% (active); in experiment [2], 99.7% (active); in experiment [3] it was 99.8% (active); in experiment [4], 99.5% (active); in experiment [5], 99.6% (active); in experiment [6] it was 99.5% (active).

`CCOC(=O)/C(C#N)=C/c1ccccc1Cl`: the growth inhibition is 12.1% in experiment [1]; -6.3% in experiment [2]; -30.6% in experiment [3]; 16.1% in experiment [4]; -20.1% in experiment [5]; 6.35% in experiment [6].

As for `Nc1ncc2c(=O)[nH][nH]c(=O)c2n1`, the growth inhibition in experiment [1] is 34.9%; in experiment [2], 31.6%; in experiment [3], 16.6%; in experiment [4] it was 12.4%; in experiment [5], 3.4%; in experiment [6] it was -5.5%.

For `O=C(CC(=O)C(F)(F)F)c1ccccc1.O=C(CC(=O)C(F)(F)F)c1ccccc1.[Mn]`, the growth inhibition is -1.85% in experiment [1]; -0.35% in experiment [2]; 19.2% in experiment [3]; -13.7% in experiment [4]; 3.6% in experiment [5]; 18.5% in experiment [6].

On to `Nc1nc(CC2(O)CCCCC2)cc(-c2ccccc2)n1`, for which the growth inhibition in experiment [1] is 49%; in experiment [2] it was 29.6%; in experiment [3] it was 21.1%; in experiment [4] it was 55.2%; in experiment [5], 45.5%; in experiment [6], 44.8%.

`CCOc1ccc(OCC)c(NC=O)c1`: the growth inhibition in experiment [1] was -9%; in experiment [2] it was -20.1%; in experiment [3], -6.75%; in experiment [4], 8.4%; in experiment [5] it was -11.8%; in experiment [6], 2.95%.

On to `CCCCCCC(/C=N/NC(=O)CCCCCCCCC(=O)N/N=C/C(=C/c1ccccc1)CCCCCC)=C\c1ccccc1`, for which the growth inhibition was 11.4% in experiment [1]; 1.85% in experiment [2]; -5.95% in experiment [3]; -5.05% in experiment [4]; -1.45% in experiment [5]; 15.9% in experiment [6].

Regarding `C=C1CC(CCCC2CC(=C)C(=O)O2)OC1=O` (stereo not given), the growth inhibition in experiment [1] is 5.8%; in experiment [2], 12.9%; in experiment [3], -4.1%; in experiment [4] it was -50.7%; in experiment [5], -11.2%; in experiment [6], 6.15%.

Turning to `O=C1OCC/C1=C/c1ccc(N=Nc2c(O)ccc3ccccc23)cc1`, the growth inhibition was 2.4% in experiment [1]; -6.05% in experiment [2]; 11.1% in experiment [3]; 5.5% in experiment [4]; 11.7% in experiment [5]; 7.05% in experiment [6].

Consider `CN(C)C=Nc1ccc2c3c(cccc13)-c1ccccc1-2`, for which the growth inhibition in experiment [1] was -2.9%; in experiment [2], -24.1%; in experiment [3] it was 47.5%; in experiment [4], -0.35%; in experiment [5], 51.1%; in experiment [6] it was 41%.

Take `c1ccc(NN(Cc2cnccn2)c2ccccc2)cc1`: the growth inhibition in experiment [1] was 9.75%; in experiment [2], -2.65%; in experiment [3] it was -24.9%; in experiment [4], -29.9%; in experiment [5], -56.5%; in experiment [6] it was -12%.

On to `CSc1nnc(CCC(=O)Nc2cc(Cl)ccc2Cl)o1`, for which the growth inhibition is 40.7% in experiment [1]; 44.8% in experiment [2]; 28.9% in experiment [3]; 15.7% in experiment [4]; 54.5% in experiment [5]; 9.05% in experiment [6].
